PubChem BioAssay (NCI)
The panel holds about 83,000 compounds, 20% with a hit somewhere; the sample as a whole holds those more often.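 Assay: single dose, 48 h. Readout: percent growth (0 = no net growth; negative = cell death). Active: <10.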 Calls of active or inactive are those of the source.

Legend:
Test in all cases: NCI-60 one-dose screen, 48 h (100 = growth as untreated, 0 = no growth, -100 = all killed)
Conditions in all cases: 10 µM unless noted
[1] = test system: SK-MEL-2 melanoma
[2] = test system: EKVX NSCLC
[3] = test system: SN12C renal
[4] = test system: UO-31 renal
[5] = test system: TK-10 renal
[6] = test system: ACHN renal
[7] = test system: CAKI-1 renal
[8] = test system: A498 renal
[9] = test system: CCRF-CEM leukemia
[10] = test system: MOLT-4 leukemia

Measured: growth

CC(C)(C)c1nc(-c2ccc(O)c(O)c2)cs1
inactive: [1] 93.3% | [2] 88.9% | [3] 59.5% | [4] 39.5% | [5] 89.2% | [6] 50% | [7] 54.8% | [8] 104% | [9] 26.4% | [10] 44.1%

COC(=O)[C@]12CC[C@@H](C(C)=O)[C@@H]1[C@H]1CC[C@@H]3[C@@]4(C)C/C(=C/c5cccnc5)C(=O)C(C)(C)[C@@H]4CC[C@@]3(C)[C@]1(C)CC2
inactive: [1] 68.1% | [2] 85.8% | [3] 57.7% | [4] 56.6% | [5] 133% | [6] 32.5% | [7] 51% | [8] 80.6%
active: [9] 7.57% | [10] 5.47%

O=C(/C(=C(\C(=O)c1ccccc1)c1ccccc1)c1ccccc1)c1ccccc1
active: [10] -7.63%
inactive: [1] 81.5% | [2] 40.5% | [3] 62.5% | [4] 63.3% | [5] 86.8% | [6] 39.5% | [7] 57.8% | [8] 79.9% | [9] 16.2%

COc1cccc(-c2nn(-c3ccccc3)cc2-c2ccnc(NCCCO)c2)c1
active: [1] -0.25%
inactive: [2] 67.6% | [3] 34.3% | [4] 48.9% | [5] 63.1% | [6] 55.6% | [7] 43% | [8] 15.1% | [9] 11.8% | [10] 25.1%

COc1cc2c(cc1-c1c(C)noc1C)ncc1nc(C3CCCCC3)n([C@@H](C)COC(F)F)c12
active: [8] 1.93%
inactive: [1] 64.4% | [2] 39.2% | [3] 55.3% | [4] 23.6% | [5] 28.9% | [6] 37.8% | [7] 26.7% | [9] 46.1% | [10] 39.5%

Cn1cnc2c1c(=O)n(CCC(=O)Nc1ccc(F)cc1)c(=O)n2C
inactive: [1] 105% | [2] 107% | [3] 102% | [4] 92.7% | [5] 92.7% | [6] 114% | [7] 93.7% | [8] 96.8% | [9] 99.5% | [10] 106%

CC1(c2ccccc2)OC1C(=O)O (stereo not given)
inactive: [1] 107% | [2] 107% | [3] 106% | [4] 84.5% | [5] 102% | [6] 102% | [7] 94% | [8] 109% | [9] 101% | [10] 101%

COc1ccc(/C=C/C(=O)NCC(C)O)cc1 (stereo not given)
inactive: [1] 93.3% | [2] 99.4% | [3] 105% | [4] 81.9% | [5] 89.1% | [6] 102% | [7] 95.8% | [8] 92.7% | [9] 106% | [10] 109%

CN(C)CCCC1(c2ccc(F)cc2)OCc2cc(-c3ccc(C(F)(F)F)nc3)ccc21 (stereo not given)
inactive: [1] 94.2% | [2] 76.1% | [3] 75.1% | [4] 55.5% | [5] 82.4% | [6] 83.1% | [7] 55.4% | [8] 89.8% | [9] 69.1% | [10] 53.6%

N#C/C(=C\c1ccc(-c2ccc(Br)cc2)o1)c1nc(-c2cccs2)cs1
inactive: [1] 109% | [2] 79.6% | [3] 94.5% | [4] 82.1% | [5] 185% | [6] 105% | [7] 100% | [8] 99% | [9] 94.1% | [10] 97%

COc1ccc(C(=O)c2ccc(C)cc2)c(OC)c1OC
inactive: [1] 60.3% | [2] 92.7% | [3] 91.8% | [4] 72.6% | [5] 97.7% | [6] 97.3% | [7] 64.8% | [8] 70.1% | [9] 89% | [10] 46.8%

COc1ccccc1CNc1nc(N)nc2[nH]c3ccc(O)cc3c12
inactive: [1] 15.8% | [2] 90.4% | [3] 55.3% | [4] 59.6% | [5] 68.6% | [6] 68.5% | [7] 80.5% | [8] 28% | [9] 44% | [10] 22.4%

CN(C)CCCCC(C(=O)CBr)(c1ccccc1)c1ccccc1
active: [4] -56.1% | [5] -47.6% | [6] -65.4% | [7] -23.5% | [9] 5.74% | [10] 0.308%
inactive: [1] 53.8% | [2] 48.8% | [3] 20.8% | [8] 40.2%

CC1=CC(=O)N(c2cccc3c(N4C(=O)C=C(C)C4=O)cccc23)C1=O
active: [6] 1.27% | [10] 4.75%
inactive: [1] 87.5% | [2] 108% | [3] 93.3% | [4] 33.3% | [5] 35.3% | [7] 10.9% | [8] 124% | [9] 11.2%

CCCCC/C(=C\c1ccccc1)C1OC(C)C(C)O1 (stereo not given)
inactive: [1] 83.5% | [2] 103% | [3] 97.2% | [4] 101% | [5] 91% | [6] 101% | [7] 93.6% | [8] 105% | [9] 97.2% | [10] 110%

Cc1cc(C)c(NC(=O)c2sc3nc4c(cc3c2N)CCCC4)c(C)c1
inactive: [1] 16.8% | [2] 76.7% | [3] 50% | [4] 62.1% | [5] 64.7% | [6] 55.8% | [7] 53.1% | [8] 12.7% | [9] 20.4% | [10] 29.9%

COc1ccc(C2(Cl)c3ccccc3N(c3ccccc3)c3ccccc32)cc1
active: [1] -39.9% | [2] 0.119% | [3] -1.51% | [4] 7.46% | [5] 8.72% | [6] 4.85% | [7] 7.42% | [8] -26.5%
inactive: [9] 20.6% | [10] 12.7%

CCN1CCN(C(=O)[C@]23CC[C@@H](C)[C@H](C)[C@H]2C2=CC[C@@H]4[C@@]5(C)C/C(=C/c6cccc(OC)c6OC)C(=O)C(C)(C)[C@@H]5CC[C@@]4(C)[C@]2(C)CC3)CC1
inactive: [1] 84.6% | [2] 27.7% | [3] 43.2% | [4] 30.3% | [5] 95.9% | [6] 41.9% | [7] 31.4% | [8] 77.7% | [9] 30.2% | [10] 10.1%

N#Cc1c(-c2ccc(O)cc2)c2c(N)nn(-c3ccccc3)c2[nH]c1=O
inactive: [1] 103% | [2] 101% | [3] 104% | [4] 71.8% | [5] 137% | [6] 100% | [7] 97.1% | [8] 108% | [9] 110% | [10] 98.1%

COc1cccc(-c2nn(-c3ccccc3)cc2-c2ccnc(NCCNS(=O)(=O)c3ccccc3)c2)c1
inactive: [1] 21% | [2] 47.2% | [3] 36.1% | [4] 14.5% | [5] 43.8% | [6] 28.9% | [7] 43.7% | [8] 47.7% | [9] 12.2% | [10] 12.8%

COC(=O)[C@]12CC[C@@H](C)[C@H](C)[C@@H]1C1=CC(=O)[C@@H]3[C@@]4(C)C[C@@H](O)[C@H](O)[C@@]5(C)COC(=C45)C[C@@]3(C)[C@]1(C)CC2
inactive: [1] 33.6% | [2] 75.8% | [3] 55% | [4] 65.8% | [5] 83.3% | [6] 69.5% | [7] 71.1% | [8] 37.5% | [9] 59.7% | [10] 24.6%

COC(=O)[C@]12CC[C@@H](C(/C=C/c3cccnc3)=N/O)[C@@H]1[C@H]1CC[C@@H]3[C@@]4(C)CC(=C/c5cccnc5)/C(=N/O)C(C)(C)[C@@H]4CC[C@@]3(C)[C@]1(C)CC2
inactive: [1] 46% | [2] 26% | [3] 44.5% | [4] 19.5% | [5] 67.9% | [6] 42.9% | [7] 23.7% | [8] 92.5% | [9] 16.6%
active: [10] 2.12%

COc1ccc(-c2cc(-c3cccs3)n(N=O)c(=O)c2C#N)cc1
inactive: [1] 105% | [2] 115% | [3] 95.8% | [4] 89.4% | [5] 114% | [6] 109% | [7] 102% | [8] 87.7% | [9] 58.1% | [10] 107%

C=C(C)[C@@H]1CC[C@]2(C)[C@H](CC[C@@H]3[C@H]4[C@H]5OC[C@@]4(CCC5(C)C)CC[C@]32C)[C@@]1(C)CCCN
inactive: [1] 101% | [2] 71.2% | [3] 75.6% | [4] 63.8% | [5] 130% | [6] 59% | [8] 118% | [9] 51.8% | [10] 10.5%
active: [7] 3.89%

CC1(C)C(=O)/C(=C\c2ccco2)C[C@]2(C)[C@H]3CC[C@@H]4[C@@H](C(=O)/C=C/c5ccco5)CC[C@@]4(C)[C@]3(C)CC[C@@H]12
active: [1] -0.219%
inactive: [2] 105% | [3] 87.2% | [4] 58.9% | [5] 107% | [6] 19.3% | [7] 53.9% | [8] 91.3% | [9] 50.6% | [10] 68.3%

CC(C)/C=C/CC[C@](C)(O)[C@H]1CC[C@]2(C)[C@@H]1CC[C@@H]1[C@@]3(C)C/C(=C/c4cccc(C(F)(F)F)c4)C(=O)C(C)(C)[C@@H]3CC[C@]12C
inactive: [1] 126% | [2] 103% | [3] 89.2% | [4] 79.6% | [5] 157% | [6] 97% | [7] 64.3% | [8] 99% | [9] 86.9% | [10] 88.3%
